This note sets out measurements from ChEMBL document CHEMBL3988442, “University of Dundee, Small-Polar-MMV Screening Library” (2021).

The structures appear in SMILES notation. Values joined by “and” are separate entries in the source; they are usually repeats but may differ in a detail not shown here. Equal values may be shown once. For part of these data: Results with a measured potency or affinity are listed apart.

Common to all, as to parameters: scale not given: direction of the effect not stated beside the values
Assay [1] deals with Protein translocase subunit SecA (Escherichia coli (strain K12)) (UniProt P10408). The assay is described as follows: Assay to Identify E. coli SecA ATPase Inhibitors. To be noted: 30 µM. Format: functional.
For assay [2], the target named is T1, Ubiquitin-activating enzyme e1, putative (Leishmania donovani (strain BPK282A1)) (UniProt E9BSI1).
T1 sequence (whole entry): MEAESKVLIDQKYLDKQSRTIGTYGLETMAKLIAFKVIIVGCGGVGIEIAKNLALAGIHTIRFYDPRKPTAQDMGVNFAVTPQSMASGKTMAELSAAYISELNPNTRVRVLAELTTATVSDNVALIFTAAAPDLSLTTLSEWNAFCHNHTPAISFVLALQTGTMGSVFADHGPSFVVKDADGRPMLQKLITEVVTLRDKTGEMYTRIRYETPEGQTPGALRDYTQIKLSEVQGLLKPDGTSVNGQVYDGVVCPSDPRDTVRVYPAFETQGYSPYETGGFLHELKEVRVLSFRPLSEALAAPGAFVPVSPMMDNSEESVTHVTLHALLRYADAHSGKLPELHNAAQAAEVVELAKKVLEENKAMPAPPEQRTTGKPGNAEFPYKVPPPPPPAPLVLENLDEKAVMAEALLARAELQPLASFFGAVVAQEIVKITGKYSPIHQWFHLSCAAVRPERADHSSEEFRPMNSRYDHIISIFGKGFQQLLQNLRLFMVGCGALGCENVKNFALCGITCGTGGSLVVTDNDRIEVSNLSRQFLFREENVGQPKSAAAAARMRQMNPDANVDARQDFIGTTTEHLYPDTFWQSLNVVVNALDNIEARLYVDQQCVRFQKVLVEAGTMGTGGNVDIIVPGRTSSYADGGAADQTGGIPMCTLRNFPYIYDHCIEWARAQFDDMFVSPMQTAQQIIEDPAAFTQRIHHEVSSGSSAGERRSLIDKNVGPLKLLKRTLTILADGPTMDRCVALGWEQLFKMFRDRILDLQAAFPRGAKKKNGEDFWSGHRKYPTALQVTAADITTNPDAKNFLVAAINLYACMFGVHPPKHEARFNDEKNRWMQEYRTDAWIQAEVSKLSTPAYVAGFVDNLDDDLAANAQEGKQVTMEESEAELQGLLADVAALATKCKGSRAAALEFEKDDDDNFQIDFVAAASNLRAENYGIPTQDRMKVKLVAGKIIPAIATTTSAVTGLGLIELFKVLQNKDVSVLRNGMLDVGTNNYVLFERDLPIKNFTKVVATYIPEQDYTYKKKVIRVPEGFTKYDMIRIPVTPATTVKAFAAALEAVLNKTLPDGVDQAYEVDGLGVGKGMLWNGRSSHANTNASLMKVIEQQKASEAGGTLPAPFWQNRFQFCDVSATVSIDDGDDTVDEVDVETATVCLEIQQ
Put plainly: Leishmania donovani Ubiquitin Activating Enzyme (LdE1). The assay is classed as functional. As to conditions: 30 µM.

The target of assay [3] is AMP-activated protein kinase, AMPK (Homo sapiens) (UniProt P54646+O43741+P54619+Q9UGJ0+Q9Y478+Q13131+Q9UGI9). The assay is described as follows: AMP-dependent Kinase enzyme assay. An in vitro enzyme assay that detects ADP turnover that is directly proportional to AMPK activity. This uses naive AMPK that is activated during the assay with MK-8722. The assay is classed as functional. As to conditions: 30 µM.

In assay [4] the target is Sialic acid-binding Ig-like lectin 9 (Homo sapiens) (UniProt Q9Y336). The assay is described as follows: Hs-Siglec9 ALPHAscreen SOP 20170721. To be noted: 10 µM. Background: In Alpha technology, singlet oxygen from a donor bead excites a nearby acceptor bead.
Assay [5] has as its system Trypanosoma cruzi. Put plainly: Trypanosoma cruzi phosphomannomutase and mannose-1-phosphate guanylyltransferase assay. Format: functional. As to conditions: 10 µM.
The target in assay [6] is T2, Arginase-2, mitochondrial (Homo sapiens) (UniProt P78540).
T2 sequence (whole entry): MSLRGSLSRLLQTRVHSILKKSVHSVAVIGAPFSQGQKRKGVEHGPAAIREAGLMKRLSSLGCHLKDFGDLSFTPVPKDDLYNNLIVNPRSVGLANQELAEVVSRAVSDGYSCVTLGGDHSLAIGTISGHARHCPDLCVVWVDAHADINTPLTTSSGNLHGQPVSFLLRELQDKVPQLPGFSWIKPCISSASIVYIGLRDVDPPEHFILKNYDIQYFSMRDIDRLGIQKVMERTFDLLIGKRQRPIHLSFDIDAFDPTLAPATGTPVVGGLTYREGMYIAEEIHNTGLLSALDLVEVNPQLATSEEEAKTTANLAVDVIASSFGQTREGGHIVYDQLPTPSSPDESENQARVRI
Put plainly: in vitro enzyme assay to detect the production of urea directly proportional to the activity of Arginase II. Note: in the data most compounds retested in dose-response had high values. As to conditions: 33.3 µM. Format: functional.

Assay [7] has as its target T3, Proteasome subunit beta (Trypanosoma cruzi) (UniProt O96673).
T3 sequence (whole entry): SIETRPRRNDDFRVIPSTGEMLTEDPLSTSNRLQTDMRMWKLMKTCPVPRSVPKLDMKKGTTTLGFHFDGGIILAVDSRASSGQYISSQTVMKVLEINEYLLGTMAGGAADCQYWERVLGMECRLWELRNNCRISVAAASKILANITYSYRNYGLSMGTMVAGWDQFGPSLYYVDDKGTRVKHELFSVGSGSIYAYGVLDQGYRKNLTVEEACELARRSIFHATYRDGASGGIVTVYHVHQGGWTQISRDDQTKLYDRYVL
The assay is described as follows: Trypanosoma cruzi proteasome chymotrypsin-like activity (TcProtChymo) assay. Note: in the data most compounds retested in dose-response had high values. The assay is classed as functional. To be noted: 9.37 µM.

For assay [8], the system named is N/A. The assay is described as follows: Trypanosoma cruzi proteasome luciferase counter-screen. As to conditions: 9.37 µM. The assay is classed as functional. Background: A counterscreen serves to expose hits that act by an unwanted route or on another target.
The species entered for assay [9] is Homo sapiens. Put plainly: To identify inhibition of the IFN signalling (Jak-Stat) pathway via expression of an eGFP reporter gene under the control of an IFN-stimulated response element (ISRE) containing MxA promoter. The assay is classed as functional. As to conditions: 30 µM. (In general: Reporter assays use an easily measured gene product as a stand-in for the process of interest.)

The target of assay [10] is T4, Tyrosyl-tRNA synthetase, putative (Trypanosoma cruzi (strain CL Brener)) (UniProt Q4DSP6).
T4 sequence (whole entry): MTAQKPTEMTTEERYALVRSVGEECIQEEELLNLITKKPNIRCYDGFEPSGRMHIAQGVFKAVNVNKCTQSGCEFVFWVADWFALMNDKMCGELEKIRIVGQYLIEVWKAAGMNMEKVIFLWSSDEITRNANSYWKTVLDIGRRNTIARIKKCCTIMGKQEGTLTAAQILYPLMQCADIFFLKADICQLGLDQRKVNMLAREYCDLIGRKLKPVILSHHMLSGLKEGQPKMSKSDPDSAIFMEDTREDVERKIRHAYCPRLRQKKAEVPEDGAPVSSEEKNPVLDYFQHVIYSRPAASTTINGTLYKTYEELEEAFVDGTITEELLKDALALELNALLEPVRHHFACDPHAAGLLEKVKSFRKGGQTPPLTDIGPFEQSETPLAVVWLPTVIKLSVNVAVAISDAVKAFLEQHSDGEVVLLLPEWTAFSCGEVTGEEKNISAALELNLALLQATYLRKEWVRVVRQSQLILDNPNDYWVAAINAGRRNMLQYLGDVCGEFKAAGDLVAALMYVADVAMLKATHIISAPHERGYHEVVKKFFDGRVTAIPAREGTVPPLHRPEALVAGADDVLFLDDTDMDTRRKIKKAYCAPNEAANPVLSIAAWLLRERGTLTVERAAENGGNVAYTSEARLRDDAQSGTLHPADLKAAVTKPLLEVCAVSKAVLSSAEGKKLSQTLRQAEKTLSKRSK
Put plainly: Trypanosoma cruzi tyrosyl tRNA synthetase (TcYRS) _High Tyrosine SOP. Note: in the data most compounds retested in dose-response had high values. The assay is classed as functional. To be noted: 30 µM.

Assay [11] concerns the target T4, Tyrosyl-tRNA synthetase, putative (Trypanosoma cruzi (strain CL Brener)). Put plainly: Trypanosoma cruzi tyrosyl tRNA synthetase (TcYRS) SOP. The assay is classed as functional. As to conditions: 30 µM.
Assay [12] has as its target Chromo domain-containing protein 1 (Saccharomyces cerevisiae (strain ATCC 204508 / S288c) (Baker's yeast)) (UniProt P32657). The assay is described as follows: ScCHD-1 Enzyme Inhibition Assay. Note: in the data most compounds retested in dose-response had high values. Format: functional. As to conditions: 30 µM.

Protein translocase subunit SecA (Escherichia coli (strain K12)), sequence (P10408 whole entry): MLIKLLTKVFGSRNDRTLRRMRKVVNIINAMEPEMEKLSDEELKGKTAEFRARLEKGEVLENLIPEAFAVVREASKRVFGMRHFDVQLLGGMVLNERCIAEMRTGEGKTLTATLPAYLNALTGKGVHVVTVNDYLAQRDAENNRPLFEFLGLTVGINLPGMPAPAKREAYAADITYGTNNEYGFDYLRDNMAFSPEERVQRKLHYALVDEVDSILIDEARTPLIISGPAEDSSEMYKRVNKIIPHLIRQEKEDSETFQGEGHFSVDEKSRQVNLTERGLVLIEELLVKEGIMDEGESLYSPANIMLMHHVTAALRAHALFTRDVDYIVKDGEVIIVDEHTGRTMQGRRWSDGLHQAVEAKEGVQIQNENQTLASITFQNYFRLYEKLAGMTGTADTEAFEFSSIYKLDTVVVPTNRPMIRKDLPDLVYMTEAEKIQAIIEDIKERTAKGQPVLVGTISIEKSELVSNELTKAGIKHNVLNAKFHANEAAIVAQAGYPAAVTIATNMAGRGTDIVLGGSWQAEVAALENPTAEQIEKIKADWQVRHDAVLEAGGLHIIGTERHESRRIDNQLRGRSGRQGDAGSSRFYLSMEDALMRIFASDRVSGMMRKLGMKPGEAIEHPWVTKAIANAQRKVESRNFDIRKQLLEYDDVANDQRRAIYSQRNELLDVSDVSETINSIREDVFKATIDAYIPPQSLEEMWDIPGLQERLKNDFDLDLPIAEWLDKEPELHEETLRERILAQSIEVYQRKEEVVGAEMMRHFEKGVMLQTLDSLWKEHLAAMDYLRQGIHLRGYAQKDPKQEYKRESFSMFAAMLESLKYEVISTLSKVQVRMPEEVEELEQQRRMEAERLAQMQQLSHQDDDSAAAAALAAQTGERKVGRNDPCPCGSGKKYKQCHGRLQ
Sialic acid-binding Ig-like lectin 9 (Homo sapiens), sequence (Q9Y336 whole entry): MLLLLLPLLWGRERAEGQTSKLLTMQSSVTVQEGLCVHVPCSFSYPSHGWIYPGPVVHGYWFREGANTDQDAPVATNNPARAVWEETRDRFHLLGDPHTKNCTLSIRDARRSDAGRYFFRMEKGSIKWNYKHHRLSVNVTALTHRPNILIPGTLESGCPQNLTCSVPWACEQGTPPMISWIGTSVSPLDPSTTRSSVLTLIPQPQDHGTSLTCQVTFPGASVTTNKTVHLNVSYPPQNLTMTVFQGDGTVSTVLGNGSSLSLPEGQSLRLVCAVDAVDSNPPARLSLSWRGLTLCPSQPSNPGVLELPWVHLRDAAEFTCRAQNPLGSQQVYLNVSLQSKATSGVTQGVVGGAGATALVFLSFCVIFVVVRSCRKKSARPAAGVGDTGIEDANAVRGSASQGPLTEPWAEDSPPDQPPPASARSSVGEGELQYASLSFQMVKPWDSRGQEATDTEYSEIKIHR
Chromo domain-containing protein 1 (Saccharomyces cerevisiae (strain ATCC 204508 / S288c) (Baker's yeast)), sequence (P32657 whole entry, the tested form may be a part): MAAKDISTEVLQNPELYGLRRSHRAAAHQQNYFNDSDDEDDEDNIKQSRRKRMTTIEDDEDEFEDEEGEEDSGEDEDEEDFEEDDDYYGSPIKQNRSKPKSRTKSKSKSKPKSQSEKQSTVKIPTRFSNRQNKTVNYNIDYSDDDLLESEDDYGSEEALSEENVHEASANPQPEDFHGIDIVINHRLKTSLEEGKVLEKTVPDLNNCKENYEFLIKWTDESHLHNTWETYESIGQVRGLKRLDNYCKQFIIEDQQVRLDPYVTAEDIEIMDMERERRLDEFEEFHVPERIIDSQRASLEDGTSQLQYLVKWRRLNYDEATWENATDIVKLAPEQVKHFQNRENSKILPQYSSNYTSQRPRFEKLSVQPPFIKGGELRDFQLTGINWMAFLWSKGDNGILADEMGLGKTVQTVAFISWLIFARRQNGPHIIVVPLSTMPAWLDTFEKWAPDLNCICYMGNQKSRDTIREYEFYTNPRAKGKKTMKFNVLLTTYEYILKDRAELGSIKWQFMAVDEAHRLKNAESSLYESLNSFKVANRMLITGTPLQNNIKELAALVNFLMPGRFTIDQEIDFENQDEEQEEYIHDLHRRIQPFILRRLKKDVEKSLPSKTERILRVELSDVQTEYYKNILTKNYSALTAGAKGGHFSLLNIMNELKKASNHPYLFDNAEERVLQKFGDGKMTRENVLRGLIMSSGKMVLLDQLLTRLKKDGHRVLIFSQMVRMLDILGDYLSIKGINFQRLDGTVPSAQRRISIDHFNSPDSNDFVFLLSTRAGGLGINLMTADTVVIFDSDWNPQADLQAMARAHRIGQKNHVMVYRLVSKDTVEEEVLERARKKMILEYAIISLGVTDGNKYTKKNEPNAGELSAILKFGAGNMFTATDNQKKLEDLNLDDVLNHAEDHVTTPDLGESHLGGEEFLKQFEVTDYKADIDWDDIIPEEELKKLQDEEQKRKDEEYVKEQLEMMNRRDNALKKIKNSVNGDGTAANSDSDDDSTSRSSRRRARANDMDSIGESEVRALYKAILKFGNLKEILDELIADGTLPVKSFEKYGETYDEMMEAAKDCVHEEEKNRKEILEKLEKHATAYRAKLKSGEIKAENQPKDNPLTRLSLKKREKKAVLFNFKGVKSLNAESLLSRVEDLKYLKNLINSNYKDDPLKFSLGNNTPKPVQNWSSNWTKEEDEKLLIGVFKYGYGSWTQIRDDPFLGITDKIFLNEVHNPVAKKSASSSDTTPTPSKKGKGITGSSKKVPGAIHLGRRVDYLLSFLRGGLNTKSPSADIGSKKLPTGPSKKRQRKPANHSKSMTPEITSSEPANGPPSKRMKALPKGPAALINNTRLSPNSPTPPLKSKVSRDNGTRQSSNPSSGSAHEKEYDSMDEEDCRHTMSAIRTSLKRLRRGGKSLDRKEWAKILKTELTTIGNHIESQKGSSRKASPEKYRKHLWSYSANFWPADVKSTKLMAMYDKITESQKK

With `Cc1nc(CN2CCOC(CNc3cccnn3)C2)oc1C` (stereo unspecified), the Percent Effect in assay [1] was -1.3%; in assay [2], 0%; in assay [3], -22.1%; in assay [4] it was -5.8%; in assay [5], 0.283%; in [6] it was 28.9%. Further, the Percent Effect was 30.6% and 26.7% and 36.4% in [7]; 11.3% and 10.2% in assay [8]; 11.3% in [9]; 2.46% in [10]; -8.64% in [11]; -0.197% in assay [12].

For the molecule `CC(C1CC1)N(C)C(=O)c1cnc(-c2ccc3c(c2)OCO3)s1` (stereo unspecified), the Percent Effect in assay [1] was -5.81%; in assay [2], 0%; in assay [3], 11.9%; in assay [4], 0.585%; in [5] it was -3.33%; in assay [6] it was -1.82%. Also, the Percent Effect was 68.6% and 72.1% and 62.6% in assay [7]; 34.7% and 35.5% in assay [8]; 12.2% in [9]; -2.15% in assay [10]; -2.5% in assay [11]; -10.2% in assay [12].

As for `c1cc(OCc2ccc3c(c2)OCCO3)ccc1CNC1CC1`, the Percent Effect in [1] is 5.92%; in assay [2] it was 0%; in assay [3], 13.6%; in assay [4], -13.3%; in [5] it was -7.3%; in [6], -5.92%. Further, the Percent Effect in [7] was 91.2% and 90% and 88.4%; in [8], 63.7% and 65.3%; in [9], 23%; in assay [10], -2.13%; in [11] it was 5.2%; in assay [12], -5.94%.

For the molecule `Cc1nc(CN2C[C@@H]3CN(C(=O)c4cccn4C)C[C@@H]3C2=O)cs1`, the Percent Effect in assay [1] is 1.08%; in assay [2], 13.5%; in assay [3], 1.31%; in assay [4] it was -6.65%; in assay [5] it was -4.2%; in [6] it was -0.955%. For the same molecule, the Percent Effect is 13.3% and 13.5% and 30.8% in assay [7]; 6.13% and 6.46% in [8]; 11.3% in [9]; 3.24% in assay [10]; 15.4% in assay [11]; -1.02% in assay [12].

Regarding `Cc1ccc(NC2CCN(C(=O)CCc3ccco3)CC2)nn1`, the Percent Effect in assay [1] was -5.56%; in assay [2], 2.7%; in assay [3], 6.46%; in [4], 1.2%; in [5], 0.836%; in assay [6], 0.554%. Also, the Percent Effect in [7] was 21.9% and 32.9% and 29.3%; in assay [8] it was -1.73% and 1.88%; in [9] it was 8.89%; in [10], 11.9%; in [11] it was -1.22%; in assay [12] it was 0.23%.

As to `Cc1ccc(-c2nc(CN3CCC(C(=O)N(C)C)CC3)cs2)o1`, the Percent Effect in assay [1] is -3.42%; in [2] it was -1.27%; in assay [3] it was -1.3%; in assay [4], -4.8%; in assay [5], -0.103%; in assay [6], -1.94%. Besides, the Percent Effect is 38.5% and 41.6% and 46.1% in [7]; 21.6% and 19.9% in assay [8]; 21.9% in assay [9]; 12.5% in assay [10]; 22.8% in assay [11]; -29.5% in assay [12].

For the molecule `Cc1cc(C(C)C(=O)N2CCCN(Cc3cscn3)CC2)c(C)o1` (stereo unspecified), the Percent Effect in [1] is -0.889%; in assay [2], 21.1%; in assay [3], -6.33%; in assay [4], 21.4%; in assay [5], 1.5%; in assay [6], -4.98%. For the same molecule, the Percent Effect was 31.9% and 34.8% and 34.4% in [7]; 4.24% and 9.24% in [8]; 23.1% in assay [9]; 3.43% in assay [10]; 17.1% in assay [11]; -9.64% in assay [12].

As to `CC(Cn1cccn1)NCc1csc(-c2ccccc2F)n1` (stereo unspecified), the Percent Effect in assay [1] is -1.44%; in assay [2] it was -5.41%; in assay [3], -14.2%; in [4], 7.22%; in [5], 3.87%; in [6], -4.41%. Moreover, the Percent Effect in assay [7] was 90.3% and 88.1% and 85%; in assay [8], 59.5% and 61%; in assay [9], 13.2%; in [10] it was 1.48%; in [11] it was 11.1%; in assay [12], -4.62%.
